Screening results (PubChem BioAssay)
The full list was thinned out, with hits kept by preference.
ST2 inh – inhibitors of human ST2 (IL1RL1) binding to IL-33; Q01638; AlphaLISA ST2-Fc/biotin-IL-33 interaction, 1 h; inhibition, % for hits at 17 µM; hit rate 2.3% among 78,000; in the data active = inhibition above about 30%
The depositor's hits bear a star; i = inactive.

SMILES | ST2 inh
O=C(/C=C/c1ccccc1)Nc1cc2ccccc2oc1=O | i
CCc1ccc(C2NC(=O)NC3=C2C(=O)CC(C)(C)C3)cc1 (stereo not drawn) | i
CCOC(=O)C(C)Oc1cc2c(C)cc(=O)oc2cc1Cl (stereo not drawn) | i
COc1ccc(CNC(=O)c2ccc(Nc3cc(-c4ccccc4)ncn3)cc2)cc1 | i
Cc1ccc(S(=O)(=O)Nc2ccc3oc(C)c(C(=O)OCc4ccccc4)c3c2)cc1 | i
CC(=O)c1ccc(N=Cc2ccc(C=Nc3ccc(C(C)=O)cc3)cc2)cc1 | i
CCOc1ccccc1N1C(=O)C2CC(C)=C(C)CC2C1=O (stereo not drawn) | i
Nc1ccc(CC(C(=O)O)c2ccccc2)cc1 (stereo not drawn) | i
COc1ccc2c(c1)CCc1c(C(=O)NCCCN3CCOCC3)noc1-2 | i
COc1ccc2nc3oc(C(=O)NCc4cccnc4)cc3cc2c1 | i
COCC(C)NC(=O)c1cc(-c2ccc(Br)cc2)on1 (stereo not drawn) | i
CCN(Cc1nccn1C)C(=O)c1ccc(OCC2(C)CCCNC2)nc1 (stereo not drawn) | i
COc1ccc(S(=O)(=O)Nc2ccccc2C)cc1 | i
O=C(Nc1nccs1)c1ccc2nc(-c3ccco3)c(-c3ccco3)nc2c1 | 30.0%*
OCCNc1cc(-c2nccc(C3CCCC3)n2)c2cc[nH]c2n1 | i
CNC(=O)c1ccc(/C=C2\Sc3ccccc3N(Cc3ccc(F)cc3)C2=O)cc1 | i
Cc1cc(C)nc(SCC(=O)Nc2ccc(OC(F)(F)Cl)cc2)n1 | i
CCC(=O)c1ccccc1NC(=O)c1ccccc1Br | i
O=C1C(=Cc2cccn2-c2ccc(Br)cc2)C(=O)c2ccccc21 | i
O=C1S/C(=C/c2ccccc2)C(=O)N1CNc1cccc(F)c1 | i
CCc1ccc(CN2CCCC(CNC(=O)c3ccncn3)C2)nc1 (stereo not drawn) | i
Cc1noc2nc(C3CC3)cc(C(=O)N3[C@@H]4CC[C@H]3CN(C)C(=O)C4)c12 | i
Cc1ccccc1N=Cc1cc([N+](=O)[O-])ccc1O | i
O=[N+]([O-])c1ccccc1/C=C/c1ccc2cccc(O)c2n1 | 41.0%*
CC(C)C12C[C@@H]3C[C@@H](CC(C(=O)NN)(C3)C1)C2 | i
SMILES | ST2 inh
CCn1c(/C=C/c2cccnc2)nc2ccccc2c1=O | 96.0%*
CC1(C)C[C@@H]2C[C@@](C)(CN2C2CC(=O)N(c3ccc(F)cc3)C2=O)C1 (stereo partly drawn) | i
Cc1noc([C@@H]2C[C@H](NS(=O)(=O)c3ccccc3)CN2C)n1 | i
COCCn1c(CNC(=O)c2ccc(Cl)cc2)nc2cccnc21 | i
O=C(NC[C@H]1O[C@@H](CO)[C@@H](O)[C@H]1N1CCN(c2ccc(F)cc2)CC1)c1cccs1 | 74.0%*
CN(C)c1ccc(C(=O)Nc2nc3ccc(Cl)cc3s2)cc1 | i
